Our source for the growth inhibition values is PubChem BioAssay (NCI).

This is part of a sample that, as a whole, favours compounds with a hit. Of some 79,000 tested, about 15% had one in any assay. A number with no mark means an inactive call. Calls of active or inactive are those of the source. No stated cut-off is given here; in the data, active means growth inhibition above about 70%; inactive means the rest.

A short description of experiment [1]: NCI Yeast Anticancer Drug Screen. Data for the rad50 strain (AID 155).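 Further: 0% = growth of vehicle-only cultures of the same strain.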 As to conditions: S. cerevisiae rad50 strain growth inhibition, stronger effect = higher value. In a few lines: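 Yeast carrying a defined DNA repair defect were exposed to test compounds, and growth was compared with vehicle-treated controls to give percent inhibition.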
Experiment [2] is described as follows: NCI Yeast Anticancer Drug Screen. Data for the mec2-1 strain (AID 157). As to conditions: S. cerevisiae mec2-1 strain, stronger effect = higher value. The procedure, abridged:
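Using mec2-1 yeast: add compound, measure growth, express inhibition versus vehicle-treated cultures.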

Experiment [3] can be described thus: NCI Yeast Anticancer Drug Screen. Data for the sgs1 mgt1 strain (AID 161).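 Further: 0% = growth of cultures given vehicle only.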 Conditions: S. cerevisiae sgs1 mgt1 strain, stronger effect = higher value. In a few lines:
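Compounds are added to genetically altered yeast, and growth is compared with cultures given vehicle alone to give percent inhibition.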

Experiment [4] can be described thus: NCI Yeast Anticancer Drug Screen. Data for the cln2 rad14 strain (AID 165).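 Further: 0% = growth equal to vehicle treated cultures.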 Conditions: S. cerevisiae cln2 rad14 strain, stronger effect = higher value. The procedure, abridged:
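Yeast strain cln2 rad14, bearing defects in cell cycle control and DNA repair, serves as the test system; values reflect growth inhibition compared with vehicle.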

Experiment [5] is described as follows: NCI Yeast Anticancer Drug Screen. Data for the bub3 strain (AID 167). Conditions: S. cerevisiae bub3 mutant strain, stronger effect = higher value. In a few lines: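 Compounds were applied to a genetically altered yeast strain carrying a cell-cycle control defect. Growth inhibition was scored against vehicle-treated controls.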
The nature of experiment [6]: NCI Yeast Anticancer Drug Screen. Data for the mlh1 rad18 strain (AID 175). Conditions: S. cerevisiae mlh1 rad18 strain growth inhibition, stronger effect = higher value. The procedure, abridged: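 Steps: expose repair-defective yeast to compound; measure growth; express inhibition against vehicle-treated controls.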
Where [7] appears, read: at 5.0 µM (retest, dose inferred, filed as 0.5).
The mark [8] stands for this setting: at 50.0 µM (retest, dose inferred, filed as 5.0).

Turning to `COc1ccc(CNC(C#N)c2ccccc2)cc1OC` (configuration not stated), the growth inhibition was 7% in experiment [1] (setting [7]); -2% in experiment [1] (setting [8]); 99% (active) in experiment [1] (at 50.0 µM); 2% in experiment [2] (setting [7]); -3% in experiment [2] (setting [8]); 99.7% (active) in experiment [2] (at 50.0 µM). The growth inhibition was 3% in experiment [3] (setting [7]); -2% in experiment [3] (setting [8]); 99.7% (active) in experiment [3] (at 50.0 µM); 5% in experiment [4] (setting [7]); -3% in experiment [4] (setting [8]); 99.5% (active) in experiment [4] (at 50.0 µM). Besides, the growth inhibition in experiment [5] (setting [7]) was 1%; in experiment [5] (setting [8]), -4%; in experiment [5] (at 50.0 µM), 99.6% (active); in experiment [6] (setting [7]), 2%; in experiment [6] (setting [8]) it was -5%; in experiment [6] (at 50.0 µM), 99.5% (active).

For `COC12CC(=O)C(C(C)=O)=C(O)C1(C)c1c(OC(C)=O)c(C)c(O)c(C(C)=O)c1O2` (configuration not stated), the growth inhibition in experiment [1] (setting [7]) was 17%; in experiment [1] (setting [8]), 57%; in experiment [1] (at 50.0 µM), 45.1%; in experiment [2] (setting [7]) it was 14%; in experiment [2] (setting [8]), 63%; in experiment [2] (at 50.0 µM) it was 52.3%. Further, the growth inhibition in experiment [3] (setting [7]) is 31%; in experiment [3] (setting [8]), 73% (active); in experiment [3] (at 50.0 µM), 19.2%; in experiment [4] (setting [7]) it was 19%; in experiment [4] (setting [8]), 50%; in experiment [4] (at 50.0 µM), 41%. Besides, the growth inhibition in experiment [5] (setting [7]) is 62%; in experiment [5] (setting [8]) it was 92% (active); in experiment [5] (at 50.0 µM) it was 43.5%; in experiment [6] (setting [7]), 19%; in experiment [6] (setting [8]), 64%; in experiment [6] (at 50.0 µM), 92.8% (active).

For `COc1ccc(C(=O)C2C(=O)C(=O)OC2C2OC(=O)C(=O)C2C(=O)c2ccc(OC)cc2)cc1` (configuration not stated), the growth inhibition in experiment [1] (setting [7]) was -1%; in experiment [1] (setting [8]) it was 2%; in experiment [1] (at 50.0 µM), -9.6%; in experiment [2] (setting [7]), -3%; in experiment [2] (setting [8]) it was -3%; in experiment [2] (at 50.0 µM), -7.3%. In addition, the growth inhibition in experiment [3] (setting [7]) was 0%; in experiment [3] (setting [8]) it was 2%; in experiment [3] (at 50.0 µM), -8.2%; in experiment [4] (setting [7]) it was -4%; in experiment [4] (setting [8]) it was 1%; in experiment [4] (at 50.0 µM), -15.3%. Moreover, the growth inhibition in experiment [5] (setting [7]) is 0%; in experiment [5] (setting [8]), -5%; in experiment [5] (at 50.0 µM), 3.05%; in experiment [6] (setting [7]), 0%; in experiment [6] (setting [8]) it was -1%; in experiment [6] (at 50.0 µM) it was -15.7%.

Take `CN1c2ccccc2C(=O)NC1c1ccc([N+](=O)[O-])s1` (configuration not stated): the growth inhibition in experiment [1] (setting [7]) is -9%; in experiment [1] (setting [8]), 53%; in experiment [1] (at 50.0 µM), 63.5%; in experiment [2] (setting [7]), 7%; in experiment [2] (setting [8]), 8%; in experiment [2] (at 50.0 µM) it was 41%. Further, the growth inhibition was -19% in experiment [3] (setting [7]); 32% in experiment [3] (setting [8]); 71.8% (active) in experiment [3] (at 50.0 µM); 11% in experiment [4] (setting [7]); 23% in experiment [4] (setting [8]); 33.4% in experiment [4] (at 50.0 µM). The growth inhibition in experiment [5] (setting [7]) is -47%; in experiment [5] (setting [8]), 35%; in experiment [5] (at 50.0 µM), 57%; in experiment [6] (setting [7]), -22%; in experiment [6] (setting [8]), 63%; in experiment [6] (at 50.0 µM), 73.1% (active).

As for `COC(CO)(OC)c1ccccc1`, the growth inhibition is -163% in experiment [1] (setting [7]); -65% in experiment [1] (setting [8]); -0.65% in experiment [1] (at 50.0 µM); -50% in experiment [2] (setting [7]); -50% in experiment [2] (setting [8]); -2.9% in experiment [2] (at 50.0 µM). Besides, the growth inhibition in experiment [3] (setting [7]) is -66%; in experiment [3] (setting [8]), -49%; in experiment [3] (at 50.0 µM) it was -9%; in experiment [4] (setting [7]), -63%; in experiment [4] (setting [8]), -70%; in experiment [4] (at 50.0 µM) it was 25.6%. In addition, the growth inhibition in experiment [5] (setting [7]) is -70%; in experiment [5] (setting [8]), -71%; in experiment [5] (at 50.0 µM) it was -29.1%; in experiment [6] (setting [7]) it was -128%; in experiment [6] (setting [8]) it was -130%; in experiment [6] (at 50.0 µM) it was 3.5%.

`O=C(Nc1cc(-c2ccccc2)[nH]n1)c1ccccc1`: the growth inhibition in experiment [1] (setting [7]) was 34%; in experiment [1] (setting [8]), 36%; in experiment [1] (at 50.0 µM) it was 33.4%; in experiment [2] (setting [7]), 29%; in experiment [2] (setting [8]), 37%; in experiment [2] (at 50.0 µM), 16.1%. Also, the growth inhibition in experiment [3] (setting [7]) is 38%; in experiment [3] (setting [8]) it was 58%; in experiment [3] (at 50.0 µM), 23.9%; in experiment [4] (setting [7]), 23%; in experiment [4] (setting [8]) it was 25%; in experiment [4] (at 50.0 µM) it was 18%. Moreover, the growth inhibition is 31% in experiment [5] (setting [7]); 73% (active) in experiment [5] (setting [8]); 56.8% in experiment [5] (at 50.0 µM); 46% in experiment [6] (setting [7]); 47% in experiment [6] (setting [8]); 23.4% in experiment [6] (at 50.0 µM).

`CC(C)[CH2][Ge]([Cl])([Cl])[Cl]`: the growth inhibition in experiment [1] (setting [7]) was 1%; in experiment [1] (setting [8]) it was -8%; in experiment [1] (at 50.0 µM), 98.5% (active); in experiment [2] (setting [7]) it was 2%; in experiment [2] (setting [8]), -2%; in experiment [2] (at 50.0 µM) it was 98.8% (active). Moreover, the growth inhibition in experiment [3] (setting [7]) is 3%; in experiment [3] (setting [8]), -15%; in experiment [3] (at 50.0 µM) it was 98.7% (active); in experiment [4] (setting [7]), -2%; in experiment [4] (setting [8]), -14%; in experiment [4] (at 50.0 µM), 98.5% (active). Moreover, the growth inhibition in experiment [5] (setting [7]) was 3%; in experiment [5] (setting [8]), -3%; in experiment [5] (at 50.0 µM) it was 99% (active); in experiment [6] (setting [7]), 1%; in experiment [6] (setting [8]) it was 1%; in experiment [6] (at 50.0 µM), 99% (active).

On to `CCOC(=O)C(NC(C)=O)[CH](c1ccccc1)[Sn]([Cl])([c]1ccccc1)[c]1ccccc1` (configuration not stated), for which the growth inhibition in experiment [1] (setting [7]) is -7%; in experiment [1] (setting [8]), -13%; in experiment [1] (at 50.0 µM) it was 59.4%; in experiment [2] (setting [7]) it was -1%; in experiment [2] (setting [8]), -12%; in experiment [2] (at 50.0 µM), 65.7%. Further, the growth inhibition in experiment [3] (setting [7]) was -8%; in experiment [3] (setting [8]), -5%; in experiment [3] (at 50.0 µM), 64.7%; in experiment [4] (setting [7]), -22%; in experiment [4] (setting [8]) it was -2%; in experiment [4] (at 50.0 µM), 49.1%. For the same molecule, the growth inhibition in experiment [5] (setting [7]) is -14%; in experiment [5] (setting [8]) it was 12%; in experiment [5] (at 50.0 µM), 37.4%; in experiment [6] (setting [7]), 1%; in experiment [6] (setting [8]), 1%; in experiment [6] (at 50.0 µM) it was 60.5%.

Take `c1ccc(N2CCN(c3ccccc3)C2Cc2c[nH]c3ccccc23)cc1`: the growth inhibition in experiment [1] (setting [7]) is 30%; in experiment [1] (setting [8]) it was 98% (active); in experiment [1] (at 50.0 µM), 99.2% (active); in experiment [2] (setting [7]) it was 19%; in experiment [2] (setting [8]) it was 99% (active); in experiment [2] (at 50.0 µM) it was 98.4% (active). Moreover, the growth inhibition is 25% in experiment [3] (setting [7]); 98% (active) in experiment [3] (setting [8]); 99.4% (active) in experiment [3] (at 50.0 µM); 17% in experiment [4] (setting [7]); 99% (active) in experiment [4] (setting [8]); 92.5% (active) in experiment [4] (at 50.0 µM). Moreover, the growth inhibition was 61% in experiment [5] (setting [7]); 98% (active) in experiment [5] (setting [8]); 99.2% (active) in experiment [5] (at 50.0 µM); 61% in experiment [6] (setting [7]); 99% (active) in experiment [6] (setting [8]); 98.9% (active) in experiment [6] (at 50.0 µM).
